Bioassay records (PubChem)
TDP1 cell CPT: DT40-hTDP1 cell growth loss with CPT. chicken DT40 Tdp1-/-;hTDP1 cells + 20 nM CPT, ATP luminescence, 48 h. Potency, µM (doses to about 46.2 µM), for inactives: at the highest dose activity change, negative = growth inhibition, most hits filed as inhibitors. 420,000 compounds, 12% hits. AID 686979; note: % is set by controls: 0 for no effect and ±100 for the full control effect; nearly all actives have a fitted effect of over 55% in size
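Chicken DT40 Tdp1-/- cells complemented with human TDP1, 400 cells/well, exposed to compounds plus 20 nM camptothecin for at least 48 h at 37 C; viability read as ATP content by CellTiter-Glo luminescence.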
HepG2 viability: counter-screen for TGF-b inhibitors: cytotoxicity in HepG2 cells; AID 588856; 410,000 compounds, 0.76% hits; Potency, µM (doses to about 46.1 µM), for the others: at the highest dose activity change, negative = cytotoxicity, actives largely listed as cytotoxic; HepG2 CAGA-GFP viability, ATP luminescence, 18 h
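CellTiter-Glo luminescence gave cytotoxicity after 18 hours at 37 degrees C. The cells were HepG2 CAGA-GFP in 1% FBS DMEM, stimulated with 500 pg/mL TGF-beta after compound addition. %Activity was normalised to no-cell wells (complete cell-killing) and DMSO (no toxicity), and curves were fitted and classified.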
TDP1 cell noCPT: qHTS for Inhibitors of human tyrosyl-DNA phosphodiesterase 1 (TDP1): qHTS in cells in absence of CPT; DT40 Tdp1-/- hTDP1 cells, no CPT, ATP luminescence, 48 h; Potency, µM (top dose mostly 46.2 µM), inactives show at the highest dose activity change, negative = growth inhibition, usual class: inhibitors; 420,000 compounds, 15% hits; note: % is set by controls: 0 for no effect and ±100 for the full control effect; nearly all actives have a fitted effect of over 55% in size
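Stably hTDP1-transfected Tdp1-null chicken DT40 cells were treated with library compounds minus camptothecin and grown for at least 48 hr at 37 °C, after which cellular ATP was quantified by luminescence.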
HT1080-NT tox: kills 2HG-producing HT-1080-NT fibrosarcoma cells. 360,000 compounds, 1.6% hits. HT-1080-NT fibrosarcoma viability, CellTiter-Glo ATP luminescence, 48 h. AID 686970. Potency, µM (highest dose often 46.1 µM), without a hit: at the top dose activity, negative = less viability, usual class: cytotoxic;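 note: NT is the 2HG producing partner of a matched IDH1 knockdown line; 0% = DMSO-treated cells and -100% = media-only wells without cells; nearly all actives have a fitted effect of over 55% in size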
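HT-1080-NT; 750 cells/well; 5% FBS RPMI; 48 h compound, 37 degrees C; CellTiter-Glo luminescence; curve fitting and curve-class assignment.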
TGFb SMAD3 inh: TGF-b pathway inhibition | HepG2 CAGA-GFP TGF-b/SMAD3 reporter, GFP fluorescence, 18 h; TGF-beta stimulated, 500 pg/mL final | Potency, µM (highest dose often 46.1 µM), for inactives: at the top dose activity, negative = inhibition, actives largely listed as inhibitors | 410,000 compounds, 1.2% hits | AID 588855; note: % is set by controls: 0 for no effect and ±100 for the full control effect; nearly all actives have a fitted effect of over 65% in size
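Smad-responsive CAGA-GFP expression was quantified in HEPG2 cells exposed to compounds and 500 pg/mL final TGF-beta for 18 h at 37 degrees C; unstimulated wells defined full inhibition.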
HT1080 IDH1KD tx: HT-1080 IDH1 knockdown cell toxicity (counter line); HT-1080 IDH1 knockdown viability, ATP luminescence, 48 h; Potency, µM (titrated, usually from 46.1 µM), for the others: at the highest dose activity, negative = toxicity, actives largely listed as cytotoxic; 360,000 compounds, 2% hits; AID 686971;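 note: 0% = DMSO wells and -100% = cell-free medium wells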
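Cytotoxicity counter-line: IDH1KD HT-1080, 48 h, CellTiter-Glo. Curves classed by r2, magnitude and activity.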
* = called active by the depositor; ? = inconclusive; . = no result shown; ! = repeats disagree. Shown are actives, neighbours in structure and some others; about 17% of the full set was active somewhere. Calls come from the whole dose curve; as a rule, active = well fitted curve in the direction sought with a large enough effect; inconclusive = small, poorly fitted or top-dose-only effect, or another doubt; inactive = no such curve, though single readings can be large; an effect the other way counts as inactive or inconclusive. Potency is the fitted concentration of half-maximal effect.

SMILES	TDP1 cell CPT	HepG2 viability	TDP1 cell noCPT	HT1080-NT tox	TGFb SMAD3 inh	HT1080 IDH1KD tx
COc1ccccc1NC(=S)N(Cc1cccnc1)Cc1ccccc1Cl	-29%	-1%	?	-4%	3%	-8%
CC(=O)NC(c1ccco1)c1cc(F)c2cccnc2c1O (configuration not stated)	.	8.9µM*	.	.	?	.
O=P1(O)CC2=C(CC=CC2)C1	-9%	-2%	-3%	-2%	2%	1%
CC(C)CC(=O)OC(C)(C)[C@@H]1Cc2c(ccc3ccc(=O)oc23)O1	?	-2%	?	13%	-16%	14%
O=c1[nH]c(COc2ccc(Br)cc2Cl)nc2ccccc12	21µM*	-22%	?	4%	-27%	-6%
COC(=O)c1ccccc1NC(=O)CCC(=O)N1CC(C)Sc2ccccc21 (configuration not stated)	16µM*	-16%	15µM*	.	?	.
CCn1ccc2c(OCC(=O)Nc3ccc(OC)cc3OC)cccc2c1=O	?	-5%	6.5µM*	.	?	.
CS(=O)(=O)N(CC(=O)NCCSCc1ccccc1)c1cc(C(F)(F)F)ccc1Cl	21µM*	-5%	15µM*	.	?	.
Cc1cc(C(=O)Cn2nc(C(=O)O)c3ccccc3c2=O)c(C)n1-c1ccc(F)cc1	29µM*	-20%	?	-5%	-6%	-11%
O=C1CN(C(=O)COC(=O)c2ccccc2NC(=O)c2ccco2)c2ccccc2N1	-20%	-18%	?	1%	-8%	3%
O=C(N/N=C/c1ccc(Br)o1)c1ccc2c(c1)OCCO2	-28%	7%	-25%	8%	11%	6%
CC(C)(C)n1ncc2c(=O)n(Cc3ccc(C#N)cc3F)cnc21	.	-8%	.	.	-8%	.
CC1(Cc2ccccc2OC(F)(F)F)C(=O)Nc2ccc(OC(F)(F)F)cc21 (configuration not stated)	21µM*	-106%	21µM*	?	?	21µM*
COc1ccc(CNC(=O)c2c3c(nc4ccccc24)C(=O)N(C2CCCCC2)C3)c(OC)c1	-2%	-17%	3%	.	1%	.
CCCCN(CCCC)Cc1cc2ccccc2c2c1COC2	13µM*	-15%	?	-5%	-23%	-6%
COc1ccc(C2Nc3ccc(NC(C)=O)cc3C(=O)N2Cc2cccc(Cl)c2)cc1COc1ccc(NC(C)=O)cc1 (configuration not stated)	13µM*	.	10µM*	0%	.	3%
COc1ccccc1Cc1c(-c2ccc(OC)c(OC)c2)nc2ccc(Cl)cn12	?	-6%	?	?	?	?
Cc1cccc(C(=O)NNC(=O)c2ccc(Cl)cc2)c1O	?	-21%	21µM*	-21%	18%	-19%
Cc1ccccc1NC(=O)c1nc(S(C)(=O)=O)ncc1Cl	2.3µM*	-119%	2.3µM*	15µM*	16µM*	15µM*
COc1ccc2[nH]c3c(NCCC4=CCCCC4)ncnc3c2c1	2.6µM*	-114%	2.9µM*	29µM*	?	16µM*
O=C(Nc1cnn(Cc2c(Cl)cccc2Cl)c1)c1ccc([N+](=O)[O-])cc1	?	-27%	16µM*	-2%	-13%	-9%
Cc1cccc(-c2nc(SCC(=O)Nc3ccc4c(c3)OCCO4)c(-c3ccccc3)[nH]2)c1	?	-25%	21µM*	.	?	.
COc1ccc(S(=O)(=O)Nc2ccc3oc4c(c3c2)CCCC4)cc1	?	-102%	21µM*	.	13µM*	.
COc1ccc(S(=O)(=O)N2CCOC23CCN(S(=O)(=O)c2ccccc2)CC3)cc1	?	-15%	?	17%	20%	9%
Cc1cccc(OC(=O)CSc2nnc(-c3cccs3)o2)c1C	7%	-2%	-17%	.	36%	.
SMILES	TDP1 cell CPT	HepG2 viability	TDP1 cell noCPT	HT1080-NT tox	TGFb SMAD3 inh	HT1080 IDH1KD tx
O=C(CC1CCCC1)N1CCN(S(=O)(=O)c2c(F)cccc2F)CC1	0%	0%	-29%	4%	6%	4%
CCn1cc(C(=O)NCc2ccc(Cl)cc2)c(=O)c2cc(S(=O)(=O)N(C)C)ccc21	?	-40%	21µM*	-6%	-12%	0%
Cc1nc2ccc(S(=O)(=O)N(C)CC(=O)Nc3ccc(Br)c(C)c3)cc2s1	?	6%	16µM*	.	.	.
Cc1cc(Nc2ccc(Cl)cc2C)nc(-n2nc(C)cc2C)n1	5.2µM*	-31%	1.6µM*	.	-7%	.
Cc1ccc(S(=O)(=O)N2C[C@H]3[C@H]4C(=O)N(Cc5ccccc5)C(=O)[C@H]4CC(=O)[C@H]3[C@@H]2c2ccccc2)cc1	?	-15%	?	12%	-28%	12%
COc1ccccc1N1CCN(/N=C\c2ccccc2)CC1	-3%	-5%	-1%	22%	-2%	18%
CSc1cccc(NC(=O)c2sc3nc4n(c(=O)c3c2C)CCC4)c1	?	-5%	-11%	14%	4%	-1%
CC(C)c1c(C(=O)N/N=C/c2ccoc2)nnn1-c1nonc1N	-5%	-1%	-7%	-1%	4%	0%
O=C(CCn1c2c(c3ccccc31)CCCC2)NNC(=O)c1ccccc1C(=O)O	-3%	-2%	1%	-20%	-9%	-27%
COCCn1ccc2c(OCC(=O)Nc3cccc(NC(C)=O)c3)cccc2c1=O	-23%	18µM*	-25%	-5%	-4%	-1%
c1ccc(Cn2c[n+](Cc3ccccc3)c3ccccc32)cc1	3.3µM*	-3%	2.9µM*	?	10%	?
CCOC(=O)c1c(N2C(=O)CC(Sc3ccccc3C(=O)O)C2=O)sc2c1CCCC2 (configuration not stated)	15µM*	-22%	15µM*	6%	-12%	-16%
CC(=O)Nc1c(I)cc(I)c(C(=O)O)c1I	-15%	.	-11%	.	.	.
CC1(Cc2cccc(F)c2)C(=O)Nc2ccc(-c3cccnc3)cc21 (configuration not stated)	12µM*	-24%	10µM*	-6%	-6%	0%
Cc1nn(CC(=O)NCCc2ccccc2)c(=O)c2ccccc12	-3%	0%	-3%	24%	-30%	17%
CCOc1ccccc1/C=N/Nc1ccc(Cl)nn1	5%	-35%	-21%	3%	-2%	-8%
